# In PubChem BioAssay AID504441 (Broad Institute, 2011):
# Screen size: about 310,000 compounds; about 1,300 (0.42%) were called active. The full list was thinned out, with actives kept by preference. Values without a mark were called inactive. Cut-off read from the data, not from the text of the source: active = inhibition above about 50%; inactive = the rest.
# Molecular target: Dual specificity tyrosine-phosphorylation-regulated kinase 1A (Rattus norvegicus) (UniProt Q63470)
# Assay: rat Dyrk1A kinase inhibitors, primary screen, biochemical, single point, plate reader (AID 504441);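 note: plate controls were vehicle with enzyme for no effect and no enzyme for full effect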
# Details: ADP-Glo luminescence, NFATc1 peptide, at 12.5 µM, hits give high values
row,SMILES,inhibition
1,C#CCOCCOCCOCCNc1nc(N2CCN(C(=O)Cn3cc(CCO)nn3)CC2)nc(N2CCN(C(=O)Cn3cc(CCCN=C(N)N)nn3)CC2)n1,4.84%
2,COc1ccc(OC)c(Cc2cnc3nc(N)nc(N)c3c2C)c1,-1.98%
3,CCN(CC)S(=O)(=O)c1cccc(NC(=O)c2ccc(S(=O)(=O)N3CCCC3)cc2)c1,1.24%
4,O=C(NCCC1=CCCCC1)c1ccc(-n2cncn2)cc1,4.88%
5,COc1ccc(C(=O)N(C)Cc2ccc(OC)c(OC)c2OC)cc1S(=O)(=O)N1CCOCC1,-3.97%
6,COc1cc2c(cc1OC)C1C(=O)c3cc(OS(C)(=O)=O)c(OC)cc3C1N(C)C2=O (stereo not drawn),3.14%
7,NC(=S)c1ccc(C(N)=S)o1,61.8% (active)
8,O=C(CC(O)(C(F)(F)F)C(F)(F)F)Nc1ccc(Cl)c(Cl)c1,53.9% (active)
9,N=C1C(c2nc3ccccc3s2)=C(O)CN1NC(=O)c1ccc([N+](=O)[O-])cc1,46.9%
10,CCc1cc2c(N3CCN(c4nnc(CC)s4)CC3)ncnc2s1,25.4%
11,CC(=O)OCC1(O)CC23CCC4c5ccoc5CCC4(C)C2CCC1C3 (stereo not drawn),7.82%
12,O=S(=O)(Cc1ccc(Cl)cc1Cl)c1ccc(Cl)cc1,-0.684%
13,CCCN(CC(=O)Nc1ccccc1C)C(=O)c1ccc(OCC(=O)N2CCOCC2)c(OCC)c1,-7.61%
14,Nc1nc(SCc2ccc([N+](=O)[O-])cc2)c2ncn(C3OC(CO)C(O)C3O)c2n1 (stereo not drawn),56.9% (active)
15,O=[N+]([O-])c1ccc(COc2ccccc2CN2CCOCC2)cc1,4.81%
16,Cc1[nH]c2ccccc2c1CCN(Cc1cccs1)C(=S)NC(C)(C)C,-4.25%
17,CC(C)(C)OC(=O)N1CCC(C(=O)Nc2cccc(C(=O)NCCc3ccccc3)c2)CC1,-16.9%
18,O=C(Cc1ccc([N+](=O)[O-])cc1)NCCc1ccc2c(c1)OCO2,3.06%
19,c1ccc(C(=NNc2nc3ccccc3s2)c2ccccn2)cc1,12.7%

row,SMILES,inhibition
1,CCc1n[nH]c(=S)n1/N=C/c1c[nH]c2ccc(Br)cc12,50.2% (active)
2,CCCCN(C(=O)CSCc1ccc(C)cc1)c1c(N)n(Cc2ccccc2)c(=O)[nH]c1=O,-1.45%
3,Cc1cccc(-c2nc(Nc3ccc(O)cc3)c3ccccc3n2)c1,62% (active)
4,O=C1CCN(Cc2ccccc2)CCN1[C@H](CSc1ccccc1)c1ccccc1,7.38%
5,O=C1/C(=C\c2ccc(O)cc2)CCC1CNc1ccc(Cl)cc1 (stereo not drawn),2.38%
6,Cc1cc(OCCCC(=O)Nc2cc(S(=O)(=O)N3CCOCC3)ccc2N2CCOCC2)ccc1Cl,1.11%
7,O=C(NN=Cc1ccccc1O)NN=Cc1ccccc1O,6.12%
8,Cc1nn(-c2ncccn2)c2c1C(=O)CC(C)(C)C2Br (stereo not drawn),6.11%
9,COc1ccc(/C=C2/CCCc3ccccc3C2=O)cc1,11.6%
10,COc1ccccc1C(=O)Nn1c(-c2cccs2)nc2ccccc2c1=O,32.3%
11,N#Cc1cccc(CN2CCC(=O)N(CCO)CC2)c1,12.9%
12,CC(NC(=O)c1ccccc1)C(=O)OCC(=O)Nc1cccc(S(=O)(=O)N2CCCC2)c1 (stereo not drawn),1.68%
13,Cc1c(NS(=O)(=O)c2cccc(C(=O)Nc3ccc(SC(F)F)cc3)c2)c(=O)n(-c2ccccc2)n1C,-4%
14,CCOc1cc(/C=C2\SC(N3CCCC(C)C3)=NC2=O)ccc1O (stereo not drawn),31.5%
15,CC(=O)Oc1ccc2c(c1)C(=O)c1ccccc1C2=O,53.6% (active)
16,COc1ccc(Nc2ccc3ccccc3c2)cc1,-0.0929%
17,COc1ccc2c(Cl)c(C(=O)NCc3ccco3)sc2c1,54.5% (active)
18,O=C(C1CCN(S(=O)(=O)c2ccc(Br)s2)CC1)N1CCN(c2ccccc2)CC1,2.78%
19,O=C1N=C(N2CCCC2)S/C1=C\c1cccc(Br)c1,-2.99%
